Measurements: the supplement of paper PMC10849652
Targets with a hit are over-represented here; the source holds about 8,800 in all. About 0.5% of all pairs of compound and target were hits.

Assays:
Assay in all cases: log2 fold change, soluble protein after heating vs DMSO (PISA); higher = thermal stabilisation; K562 lysate, 10 uM; active = over 0.2 and 3.5 SD of the protein, either way, in both replicates (recomputed)
lapatinib = compound: CS(=O)(=O)CCNCc1ccc(-c2ccc3ncnc(Nc4ccc(OCc5cccc(F)c5)c(Cl)c4)c3c2)o1 [lapatinib]
In short: (§1)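 The values are log-two fold changes in thermal stability compared with solvent controls and come from duplicates. They were obtained by TMTpro 16plex LC-MS/MS, with channel sums equalised, on the supernatant after 21,000xg for 90 min. That supernatant came from crude K562 extract at 1 mg/mL protein treated with 10 μM compound for 30 min, heated for 3 min across 48°C-58°C, pooled and brought to 0.5% NP-40 at 4°C.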

pictilisib = compound: CS(=O)(=O)N1CCN(Cc2cc3nc(-c4cccc5[nH]ncc45)nc(N4CCOCC4)c3s2)CC1 [pictilisib]
In short: as §1

crizotinib = compound: C[C@@H](Oc1cc(-c2cnn(C3CCNCC3)c2)cnc1N)c1c(Cl)ccc(F)c1Cl [crizotinib]
In short: as §1

[1] = compound: C[C@H](C1=CC=C(C=C1)C(=O)NC2=C3C=CNC3=NC=C2)N
In short: as §1

duvelisib = compound: C[C@H](Nc1ncnc2nc[nH]c12)c1cc2cccc(Cl)c2c(=O)n1-c1ccccc1 [duvelisib]
In short: as §1

gandotinib = compound: Cc1cc(Nc2cc(CN3CCOCC3)c3nc(C)c(Cc4ccc(Cl)cc4F)n3n2)n[nH]1 [gandotinib]
In short: as §1

tozasertib = compound: Cc1cc(Nc2cc(N3CCN(C)CC3)nc(Sc3ccc(NC(=O)C4CC4)cc3)n2)n[nH]1 [tozasertib]
In short: as §1

doramapimod = compound: Cc1ccc(-n2nc(C(C)(C)C)cc2NC(=O)Nc2ccc(OCCN3CCOCC3)c3ccccc23)cc1 [doramapimod]
In short: as §1

bafetinib = compound: Cc1ccc(NC(=O)c2ccc(CN3CC[C@H](N(C)C)C3)c(C(F)(F)F)c2)cc1Nc1nccc(-c2cncnc2)n1 [bafetinib]
In short: as §1

[2] = compound: Cc1cccc(CC(=O)N2CCc3c2ccc(-c2cn(C)c4ncnc(N)c24)c3F)n1
In short: as §1

Measured: log2 fold change

MAN2B2 (UniProt Q9Y2E5)
Sequence of UniProt Q9Y2E5 (Q9Y2E5 whole entry, looked up): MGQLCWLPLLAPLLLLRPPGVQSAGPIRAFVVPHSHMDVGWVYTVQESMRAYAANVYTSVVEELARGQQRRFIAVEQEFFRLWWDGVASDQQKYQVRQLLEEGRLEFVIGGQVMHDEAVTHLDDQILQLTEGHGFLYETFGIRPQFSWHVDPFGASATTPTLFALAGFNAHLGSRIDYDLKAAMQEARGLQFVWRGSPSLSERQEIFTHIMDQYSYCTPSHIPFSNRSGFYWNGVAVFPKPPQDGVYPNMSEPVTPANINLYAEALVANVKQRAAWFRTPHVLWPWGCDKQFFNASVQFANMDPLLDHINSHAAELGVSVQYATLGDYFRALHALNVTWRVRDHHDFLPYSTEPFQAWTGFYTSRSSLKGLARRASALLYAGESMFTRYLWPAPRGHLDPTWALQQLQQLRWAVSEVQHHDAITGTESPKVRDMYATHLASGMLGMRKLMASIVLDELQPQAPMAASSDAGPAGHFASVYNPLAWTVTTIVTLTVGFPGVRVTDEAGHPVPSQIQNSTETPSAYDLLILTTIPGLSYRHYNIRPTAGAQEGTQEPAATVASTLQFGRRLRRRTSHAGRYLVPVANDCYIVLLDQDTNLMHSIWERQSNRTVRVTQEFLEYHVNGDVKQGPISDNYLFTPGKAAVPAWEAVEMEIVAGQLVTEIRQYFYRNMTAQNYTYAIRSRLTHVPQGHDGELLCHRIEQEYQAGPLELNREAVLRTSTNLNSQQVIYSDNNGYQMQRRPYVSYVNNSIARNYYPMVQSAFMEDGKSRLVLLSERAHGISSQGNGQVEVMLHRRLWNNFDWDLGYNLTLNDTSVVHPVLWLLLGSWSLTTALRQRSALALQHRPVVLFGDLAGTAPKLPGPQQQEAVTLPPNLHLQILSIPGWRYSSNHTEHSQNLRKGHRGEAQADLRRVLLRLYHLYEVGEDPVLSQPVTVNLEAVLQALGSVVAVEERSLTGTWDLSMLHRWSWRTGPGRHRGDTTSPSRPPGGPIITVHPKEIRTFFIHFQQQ
active: [1] 0.595 | [2] -0.546
inactive: lapatinib 0.01 | pictilisib 0.021 | crizotinib 0 | duvelisib -0.018 | gandotinib -0.38 | tozasertib 0.003 | doramapimod -0.028 | bafetinib -0.12

MORC3 (UniProt Q14149)
inactive: lapatinib 0.021 | pictilisib -0.037 | crizotinib -0.02 | [1] 0.005 | duvelisib -0.001 | gandotinib -0.053 | tozasertib 0.001 | doramapimod 0.024 | bafetinib -0.001 | [2] 0.014

MIPEP (UniProt Q99797)
inactive: lapatinib -0.013 | pictilisib -0.031 | crizotinib 0.041 | [1] -0.004 | duvelisib -0.022 | gandotinib -0.049 | tozasertib 0.072 | doramapimod -0.059 | bafetinib 0.016 | [2] 0.04

LYRM4 (UniProt Q9HD34)
inactive: lapatinib -0.036 | pictilisib -0.026 | crizotinib -0.034 | duvelisib 0.031 | gandotinib -0.095 | tozasertib -0.021 | doramapimod -0.047 | bafetinib 0.008 | [2] -0.007
active: [1] 0.413

KIF11 (UniProt P52732)
inactive: lapatinib 0 | pictilisib 0.021 | crizotinib 0.001 | [1] -0.03 | duvelisib 0.017 | gandotinib -0.042 | tozasertib 0.006 | doramapimod 0.014 | bafetinib -0.014 | [2] 0.063

KNOP1 (UniProt Q1ED39)
inactive: lapatinib -0.046 | pictilisib 0.03 | crizotinib -0.068 | [1] 0.004 | duvelisib 0.022 | gandotinib 0.027 | tozasertib -0.085 | doramapimod 0.1 | bafetinib -0.06 | [2] -0.011

LBR (UniProt Q14739)
Sequence of UniProt Q14739 (Q14739 whole entry, looked up): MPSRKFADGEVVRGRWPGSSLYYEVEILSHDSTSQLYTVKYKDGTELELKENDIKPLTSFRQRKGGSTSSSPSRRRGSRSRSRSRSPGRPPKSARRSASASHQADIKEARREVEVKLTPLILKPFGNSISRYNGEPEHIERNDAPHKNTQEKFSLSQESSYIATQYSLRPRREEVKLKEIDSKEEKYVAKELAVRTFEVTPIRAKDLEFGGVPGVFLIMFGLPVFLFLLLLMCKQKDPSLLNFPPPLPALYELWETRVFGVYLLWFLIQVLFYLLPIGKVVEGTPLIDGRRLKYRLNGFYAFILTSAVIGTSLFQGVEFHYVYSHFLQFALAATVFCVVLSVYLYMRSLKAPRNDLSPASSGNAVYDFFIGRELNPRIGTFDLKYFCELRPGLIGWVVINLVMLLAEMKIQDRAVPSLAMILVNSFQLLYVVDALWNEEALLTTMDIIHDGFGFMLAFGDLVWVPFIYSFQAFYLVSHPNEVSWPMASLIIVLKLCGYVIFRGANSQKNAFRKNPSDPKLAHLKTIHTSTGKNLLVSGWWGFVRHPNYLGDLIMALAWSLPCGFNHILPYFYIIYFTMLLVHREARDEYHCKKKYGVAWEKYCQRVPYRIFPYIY
active: gandotinib -0.285
inactive: lapatinib -0.071 | pictilisib -0.068 | crizotinib 0.063 | [1] 0.159 | duvelisib -0.039 | tozasertib -0.003 | doramapimod -0.06 | bafetinib -0.114 | [2] -0.096

MARK3 (UniProt P27448)
Sequence of UniProt P27448 (P27448 whole entry, looked up): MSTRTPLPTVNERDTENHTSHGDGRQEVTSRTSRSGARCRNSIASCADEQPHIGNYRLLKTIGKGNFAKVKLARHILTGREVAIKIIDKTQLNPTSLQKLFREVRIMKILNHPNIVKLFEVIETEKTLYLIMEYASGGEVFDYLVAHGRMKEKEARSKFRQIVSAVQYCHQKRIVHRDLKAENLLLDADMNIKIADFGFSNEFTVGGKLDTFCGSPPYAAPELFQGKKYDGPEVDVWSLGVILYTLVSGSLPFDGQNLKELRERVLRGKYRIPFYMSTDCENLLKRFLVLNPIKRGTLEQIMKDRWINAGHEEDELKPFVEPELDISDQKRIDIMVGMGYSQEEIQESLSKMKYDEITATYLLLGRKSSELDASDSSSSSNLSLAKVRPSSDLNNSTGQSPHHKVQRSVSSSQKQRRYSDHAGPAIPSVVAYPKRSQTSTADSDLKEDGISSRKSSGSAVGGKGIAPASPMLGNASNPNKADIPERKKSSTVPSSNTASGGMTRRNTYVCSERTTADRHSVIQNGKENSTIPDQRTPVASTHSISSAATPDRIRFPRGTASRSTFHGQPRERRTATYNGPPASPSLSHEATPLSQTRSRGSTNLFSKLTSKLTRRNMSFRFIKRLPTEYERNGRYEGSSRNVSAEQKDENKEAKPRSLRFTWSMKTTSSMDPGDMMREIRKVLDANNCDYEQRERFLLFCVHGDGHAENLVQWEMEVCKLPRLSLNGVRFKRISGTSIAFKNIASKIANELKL
inactive: lapatinib 0.007 | pictilisib -0.061 | crizotinib -0.206 | [1] 0.043 | duvelisib 0.011 | gandotinib -0.089 | tozasertib -0.143 | doramapimod -0.081 | bafetinib -0.088 | [2] 0.049

MMS22L (UniProt Q6ZRQ5)
inactive: lapatinib -0.101 | pictilisib -0.034 | crizotinib 0.113 | [1] 0.065 | duvelisib -0.106 | gandotinib -0.169 | tozasertib 0.087 | doramapimod -0.018 | bafetinib -0.152 | [2] -0.029

MITD1 (UniProt Q8WV92)
Sequence of UniProt Q8WV92 (Q8WV92 whole entry, looked up): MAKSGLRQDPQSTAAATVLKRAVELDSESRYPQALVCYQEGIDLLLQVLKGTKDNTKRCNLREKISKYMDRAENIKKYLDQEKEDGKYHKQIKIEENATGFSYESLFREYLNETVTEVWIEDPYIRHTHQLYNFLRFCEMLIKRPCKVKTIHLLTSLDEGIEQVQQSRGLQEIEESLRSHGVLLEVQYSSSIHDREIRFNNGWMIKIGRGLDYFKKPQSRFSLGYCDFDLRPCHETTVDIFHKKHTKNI
inactive: lapatinib 0.003 | pictilisib -0.032 | crizotinib 0.046 | [1] 0.086 | duvelisib 0.055 | gandotinib 0.025 | tozasertib -0.015 | doramapimod -0.049 | bafetinib -0.118 | [2] -0.085

LRCH3 (UniProt Q96II8)
inactive: lapatinib -0.008 | pictilisib -0.08 | crizotinib -0.114 | [1] -0.046 | duvelisib -0.012 | gandotinib 0.027 | tozasertib 0.012 | doramapimod 0.099 | bafetinib -0.104 | [2] 0.059

LYSMD3 (UniProt Q7Z3D4)
inactive: lapatinib -0.039 | pictilisib -0.039 | crizotinib -0.018 | [1] -0.273 | duvelisib 0.066 | gandotinib 0.307 | tozasertib 0.058 | doramapimod 0.041 | bafetinib -0.057 | [2] 0.23

LRRC7 (UniProt Q96NW7)
inactive: lapatinib -0.048 | pictilisib 0.041 | crizotinib 0.065 | [1] -0.025 | duvelisib 0.083 | gandotinib -0.07 | tozasertib -0.018 | doramapimod 0.001 | bafetinib 0.112 | [2] 0.093

MCU (UniProt Q8NE86)
active: gandotinib -0.311
inactive: lapatinib -0.145 | pictilisib -0.041 | crizotinib -0.125 | [1] -0.03 | duvelisib 0.037 | tozasertib -0.02 | doramapimod 0.085 | bafetinib -0.108 | [2] 0.032

MMS19 isoform 8 (UniProt Q96T76)
inactive: lapatinib -0.03 | pictilisib -0.04 | crizotinib -0.074 | [1] 0.049 | duvelisib -0.003 | gandotinib -0.101 | tozasertib -0.004 | doramapimod 0.023 | bafetinib -0.066 | [2] 0.004

KPNA4 (UniProt O00629)
active: [1] -0.217
inactive: lapatinib 0.03 | pictilisib 0.011 | crizotinib -0.044 | duvelisib 0.012 | gandotinib 0.089 | tozasertib -0.018 | doramapimod 0.02 | bafetinib 0.049 | [2] 0.155

LIMK2 isoform 3 (UniProt P53671)
Sequence of UniProt P53671 (P53671 whole entry, looked up): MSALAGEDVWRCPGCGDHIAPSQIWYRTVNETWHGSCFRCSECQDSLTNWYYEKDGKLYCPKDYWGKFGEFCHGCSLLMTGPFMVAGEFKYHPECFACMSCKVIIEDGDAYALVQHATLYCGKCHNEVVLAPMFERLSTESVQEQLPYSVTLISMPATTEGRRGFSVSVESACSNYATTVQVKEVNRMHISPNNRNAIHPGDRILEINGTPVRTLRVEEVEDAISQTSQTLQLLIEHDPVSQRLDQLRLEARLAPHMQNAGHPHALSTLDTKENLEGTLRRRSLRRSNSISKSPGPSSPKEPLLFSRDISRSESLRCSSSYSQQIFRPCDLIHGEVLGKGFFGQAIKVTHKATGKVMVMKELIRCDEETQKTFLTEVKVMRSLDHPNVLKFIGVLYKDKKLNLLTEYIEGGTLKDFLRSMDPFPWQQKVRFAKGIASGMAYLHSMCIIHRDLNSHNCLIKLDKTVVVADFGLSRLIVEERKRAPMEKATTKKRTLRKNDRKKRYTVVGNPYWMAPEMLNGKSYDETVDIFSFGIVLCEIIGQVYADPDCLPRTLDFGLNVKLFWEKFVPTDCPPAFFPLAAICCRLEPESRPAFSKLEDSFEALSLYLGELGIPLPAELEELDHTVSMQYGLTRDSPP
inactive: lapatinib 0.029 | pictilisib 0.112 | crizotinib -0.138 | duvelisib -0.035 | gandotinib -0.144 | tozasertib 0.01 | doramapimod 0.109 | bafetinib -0.108 | [2] -0.037
active: [1] 0.626

MED8 isoform 2 (UniProt Q96G25)
active: [1] 0.269
inactive: lapatinib 0.005 | pictilisib -0.051 | crizotinib 0.014 | duvelisib 0.023 | gandotinib -0.026 | tozasertib 0.047 | doramapimod 0.069 | bafetinib -0.031 | [2] -0.044

MRPL10 isoform 2 (UniProt Q7Z7H8)
inactive: lapatinib -0.02 | pictilisib -0.041 | crizotinib -0.104 | [1] 0.152 | duvelisib 0.034 | gandotinib -0.037 | tozasertib -0.01 | doramapimod 0.104 | bafetinib -0.059 | [2] -0.012

MGST3 (UniProt O14880)
Sequence of UniProt O14880 (O14880 whole entry, looked up): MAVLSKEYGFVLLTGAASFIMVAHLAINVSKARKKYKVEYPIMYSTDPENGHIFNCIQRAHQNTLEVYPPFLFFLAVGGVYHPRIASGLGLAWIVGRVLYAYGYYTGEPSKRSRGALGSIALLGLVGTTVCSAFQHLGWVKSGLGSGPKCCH
inactive: lapatinib 0.01 | pictilisib -0.017 | crizotinib 0.004 | [1] 0.23 | duvelisib -0.02 | gandotinib -0.078 | tozasertib -0.035 | doramapimod -0.025 | bafetinib -0.048 | [2] -0.087

KIF15 (UniProt Q9NS87)
inactive: lapatinib -0.02 | pictilisib 0.006 | crizotinib -0.017 | [1] 0 | duvelisib -0.002 | gandotinib -0.017 | tozasertib 0.008 | doramapimod 0.006 | bafetinib -0.025 | [2] 0.033

MACO1 (UniProt Q8N5G2)
inactive: lapatinib 0.016 | pictilisib 0.041 | crizotinib 0.003 | [1] -0.019 | duvelisib 0.015 | gandotinib -0.008 | tozasertib 0.138 | doramapimod -0.035 | bafetinib -0.001 | [2] -0.001

MAT2B (UniProt Q9NZL9)
inactive: lapatinib 0.008 | pictilisib -0.028 | crizotinib 0.007 | [1] 0.063 | duvelisib -0.031 | gandotinib -0.02 | tozasertib 0.019 | doramapimod -0.023 | bafetinib -0.007 | [2] 0.005

MRPL46 (UniProt Q9H2W6)
inactive: lapatinib 0.019 | pictilisib 0.096 | crizotinib -0.011 | duvelisib 0.033 | gandotinib -0.09 | tozasertib 0.008 | doramapimod 0.024 | bafetinib 0.034 | [2] -0.073
active: [1] 0.452

KNSTRN (UniProt Q9Y448)
inactive: lapatinib 0.013 | pictilisib 0.05 | crizotinib 0.029 | [1] 0.065 | duvelisib -0.009 | gandotinib -0.024 | tozasertib 0.026 | doramapimod -0.052 | bafetinib 0.024 | [2] -0.056

MLST8 (UniProt Q9BVC4)
inactive: lapatinib -0.028 | pictilisib -0.073 | crizotinib 0.004 | [1] -0.034 | duvelisib -0.028 | gandotinib -0.055 | tozasertib 0.078 | doramapimod 0.08 | bafetinib -0.026 | [2] 0.032

MAPK8 isoform 3 (UniProt P45983)
Sequence of UniProt P45983 (P45983 whole entry, looked up): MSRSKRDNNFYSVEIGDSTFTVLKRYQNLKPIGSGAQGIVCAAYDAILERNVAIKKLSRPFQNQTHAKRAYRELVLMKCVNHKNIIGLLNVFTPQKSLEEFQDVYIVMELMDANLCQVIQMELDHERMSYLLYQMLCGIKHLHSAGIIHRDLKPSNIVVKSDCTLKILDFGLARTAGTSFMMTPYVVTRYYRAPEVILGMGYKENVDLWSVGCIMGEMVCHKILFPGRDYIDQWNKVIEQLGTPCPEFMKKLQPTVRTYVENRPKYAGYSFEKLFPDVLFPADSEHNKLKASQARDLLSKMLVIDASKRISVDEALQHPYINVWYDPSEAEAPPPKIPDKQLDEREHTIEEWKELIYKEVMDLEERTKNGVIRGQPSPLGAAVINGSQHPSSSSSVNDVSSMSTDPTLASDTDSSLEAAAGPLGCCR
inactive: lapatinib -0.042 | pictilisib 0.192 | crizotinib -0.089 | [1] -0.022 | duvelisib -0.07 | gandotinib 0.281 | tozasertib -0.007 | doramapimod -0.049 | bafetinib -0.014 | [2] -0.037

LARS (UniProt Q9P2J5)
Sequence of UniProt Q9P2J5 (Q9P2J5 whole entry, looked up): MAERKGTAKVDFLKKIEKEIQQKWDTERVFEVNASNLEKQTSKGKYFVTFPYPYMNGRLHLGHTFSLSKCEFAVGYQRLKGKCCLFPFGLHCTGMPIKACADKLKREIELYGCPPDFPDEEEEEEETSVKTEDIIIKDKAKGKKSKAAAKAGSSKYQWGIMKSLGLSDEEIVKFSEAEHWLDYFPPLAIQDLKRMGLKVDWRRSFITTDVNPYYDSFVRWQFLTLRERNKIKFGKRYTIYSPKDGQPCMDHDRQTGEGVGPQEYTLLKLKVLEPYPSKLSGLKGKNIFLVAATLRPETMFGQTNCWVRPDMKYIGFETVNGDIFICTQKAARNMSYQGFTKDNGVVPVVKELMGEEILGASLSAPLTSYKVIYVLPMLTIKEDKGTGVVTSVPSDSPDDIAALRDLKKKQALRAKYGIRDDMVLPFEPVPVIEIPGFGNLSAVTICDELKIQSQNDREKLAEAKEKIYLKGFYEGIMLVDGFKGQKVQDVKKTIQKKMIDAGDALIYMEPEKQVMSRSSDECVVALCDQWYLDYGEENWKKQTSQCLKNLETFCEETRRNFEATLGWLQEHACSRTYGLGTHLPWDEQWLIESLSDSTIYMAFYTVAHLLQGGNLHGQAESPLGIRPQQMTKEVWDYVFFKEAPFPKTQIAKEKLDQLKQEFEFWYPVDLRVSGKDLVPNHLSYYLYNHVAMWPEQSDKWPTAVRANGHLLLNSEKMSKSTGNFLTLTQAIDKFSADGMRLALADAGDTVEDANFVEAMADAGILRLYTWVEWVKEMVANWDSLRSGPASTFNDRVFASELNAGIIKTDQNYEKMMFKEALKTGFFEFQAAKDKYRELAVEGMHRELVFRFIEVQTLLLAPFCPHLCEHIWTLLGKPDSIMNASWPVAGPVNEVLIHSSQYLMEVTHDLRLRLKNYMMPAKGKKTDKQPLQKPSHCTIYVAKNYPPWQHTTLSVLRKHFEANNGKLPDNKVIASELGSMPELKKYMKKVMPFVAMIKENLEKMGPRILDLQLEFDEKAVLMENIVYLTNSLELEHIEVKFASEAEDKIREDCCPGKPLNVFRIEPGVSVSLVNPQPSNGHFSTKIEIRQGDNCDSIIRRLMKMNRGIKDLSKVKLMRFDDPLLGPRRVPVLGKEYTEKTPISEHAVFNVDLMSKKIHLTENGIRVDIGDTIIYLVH
inactive: lapatinib -0.004 | pictilisib -0.015 | crizotinib -0.043 | [1] 0.047 | duvelisib -0.013 | gandotinib -0.081 | tozasertib 0.012 | doramapimod -0.009 | bafetinib -0.048 | [2] -0.005

MRPL30 isoform 2 (UniProt Q8TCC3)
inactive: lapatinib 0.03 | pictilisib -0.029 | crizotinib -0.094 | duvelisib 0.068 | tozasertib 0.158 | doramapimod 0.013 | bafetinib 0.043
active: [1] 0.746 | gandotinib -0.373 | [2] -0.458

LDAH isoform 2 (UniProt Q9H6V9)
inactive: lapatinib 0.014 | pictilisib 0.006 | crizotinib -0.062 | [1] -0.016 | duvelisib 0.008 | gandotinib -0.036 | tozasertib 0.06 | doramapimod 0.021 | bafetinib -0.01 | [2] 0.143

MAPK14 isoform 2 (UniProt Q16539)
inactive: lapatinib -0.008 | pictilisib -0.054 | crizotinib -0.028 | [1] 0.222 | duvelisib -0.026 | gandotinib -0.086 | tozasertib 0.001 | bafetinib 0.765 | [2] -0.122
